Inconclusive results are not listed. Activity calls are given as the source filed them. Calls come from the whole dose curve; as a rule, active = well fitted cell-killing curve with a large enough effect in the repeat runs; inconclusive = weak or mixed curves, or effect the other way; inactive = flat fitted curve, though single readings scatter.
assay: cAMP Responsive Elements (CRE) small molecule antagonists, cell-based qHTS assay: qHTS cell viability counter screen (AID 2060913); conditions: CRE-bla HEK293T viability, CellTiter-Glo luminescence, 5 h; series mostly up to 92.4 µM; viability change, negative = cytotoxic: at the top concentration; note: nearly all actives have a fitted effect of over 40% in size
Summary of the method: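 CRE-bla HEK293T cells were seeded in assay medium with 10% dialyzed FBS, incubated 18 hrs at 37 C, then exposed to compounds plus 0.25 uM final NKH477 for 3 hrs. Viability was read by CellTiter-Glo luminescence after 30 min, in the same wells.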
% is set by controls: 0 for no effect and ±100 for the full control effect; potency is the fitted concentration of half-maximal effect.

Row | Structure (SMILES) | Potency | viability change, negative = cytotoxic
1 | C[C@@H](Oc1ccc(CNC(=O)c2cccnc2Oc2ccc3c(c2)OCO3)c(F)c1)C(=O)O | 13.7 µM (active) | –
2 | CN(CC1(C)CCCO1)S(=O)(=O)c1ccc(Cl)c(S(N)(=O)=O)c1 (stereo not given) | – | -1.01% [at 42.5 µM] (inactive)
3 | OC1(c2ccc(Cl)cc2)CCNCC1 | – | 3.22% [at 42.5 µM] (inactive)
4 | CCCC(=O)OC(=O)CCC | – | -0.4% (inactive)
5 | CCO[Si](CCCN=C=O)(OCC)OCC | – | 13.3% (inactive)
6 | Cc1ccc(N=Nc2c(O)c(C(=O)O)cc3ccccc23)c(S(=O)(=O)O)c1 | – | 16.5% [at 42.5 µM] (inactive)
7 | CCOC(=O)C1CC(=O)C(=C(O)C2CC2)C(=O)C1 (stereo not given) | – | -2.19% (inactive)
8 | COC(=O)c1cc(Cl)ccc1OC | – | 0.197% [at 42.5 µM] (inactive)
9 | O=c1[nH]c(=O)n([C@H]2C[C@H](O)[C@@H](CO)O2)cc1F | – | -9.84% [at 42.5 µM] (inactive)
10 | CN(C)c1ccc(SC#N)cc1 | – | -0.473% (inactive)
11 | CC(C)=CCC[C@H](C)CC=O | – | -11.7% (inactive)
12 | COCCCN | inactive | –
13 | COC(C)(C)CC(C)=O | – | -2.66% (inactive)
14 | COc1ccc(N)c(OC)c1 | inactive | –
15 | Oc1ccc2c(c1)OCO2 | – | -7.06% (inactive)
16 | CC=C(Cl)Cl | – | 4.8% (inactive)
17 | Cc1c(C(=O)NCCO)[n+](=O)c2ccccc2n1[O-] | – | 0.313% [at 42.5 µM] (inactive)
18 | N=C(N)c1ccc(OCCCCCOc2ccc(C(=N)N)cc2)cc1 | inactive | –
19 | C[C@H]1C[C@H]2[C@@H]3CCC4=CC(=O)C=C[C@]4(C)[C@@]3(F)[C@@H](O)C[C@]2(C)[C@@]1(O)C(=O)CO | inactive | –
20 | C=CCOCC(CC)(CO)COCC=C | – | 0.0609% (inactive)
